Most compounds without a hit are left out; they make up all but 3.4% or so of the library.
AmpC inh detg: qHTS Inhibitors of AmpC Beta-Lactamase (assay with detergent) | P00811 | AmpC hydrolysis of nitrocefin, absorbance 480 nm, 0.01% Triton | Potency, µM (series often up to 114 µM), for the others: at the top dose activity change, negative = inhibition, actives largely listed as inhibitors | 0.041% of 370,000 active;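 note: 0% = no-compound wells and -100% = no-enzyme wells; nearly all actives have a fitted effect of over 25% in size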
Target sequence (P00811 whole entry, looked up): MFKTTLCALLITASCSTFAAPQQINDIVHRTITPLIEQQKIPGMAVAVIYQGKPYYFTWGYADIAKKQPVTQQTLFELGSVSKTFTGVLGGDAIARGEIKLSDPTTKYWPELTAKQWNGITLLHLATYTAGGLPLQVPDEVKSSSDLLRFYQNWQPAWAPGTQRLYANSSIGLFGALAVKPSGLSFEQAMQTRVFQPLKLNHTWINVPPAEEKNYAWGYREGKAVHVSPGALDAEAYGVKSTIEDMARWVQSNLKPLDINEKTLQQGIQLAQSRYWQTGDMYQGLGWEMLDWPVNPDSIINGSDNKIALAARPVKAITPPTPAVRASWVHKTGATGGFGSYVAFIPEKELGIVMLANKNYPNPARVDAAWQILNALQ
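20 mM phosphate pH 7.0 + 0.01% (detergent screen) or 0.0001% Triton X-100; 5.3 nM AmpC reagent; cpd preinc 15 min RT; nitrocefin (800 uM stock) to start; A480 q20 s × 4 min; Activity was normalised to no-enzyme and no-compound control wells.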
Giardia FBPA inh: qHTS Assay for Inhibitors of Fructose-1,6-bisphosphate Aldolase from Giardia Lamblia; A8B2U2; purified Giardia FBPA; Potency, µM (titrated, usually from 59.6 µM), for inactives: at the highest dose activity, negative = inhibition, usual class: inhibitors; 0.71% of 290,000 active; AID 2451, 2010; note: nearly all actives have a fitted effect of over 55% in size
Target sequence (A8B2U2 whole entry, looked up): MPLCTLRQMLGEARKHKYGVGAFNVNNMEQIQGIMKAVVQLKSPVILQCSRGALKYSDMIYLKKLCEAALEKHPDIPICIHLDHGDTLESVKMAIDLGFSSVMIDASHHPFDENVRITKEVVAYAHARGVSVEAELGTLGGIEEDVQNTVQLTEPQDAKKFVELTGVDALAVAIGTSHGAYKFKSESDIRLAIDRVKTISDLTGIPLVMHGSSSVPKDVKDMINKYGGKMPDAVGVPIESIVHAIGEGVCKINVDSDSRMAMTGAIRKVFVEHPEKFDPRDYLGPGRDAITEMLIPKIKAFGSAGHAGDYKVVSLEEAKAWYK
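40 nM FBPA preincubated 10 min at RT with compound (up to 57.5 uM final), then substrate plus GAPDH/TPI/NAD/arsenate coupling and diaphorase/resazurin added. Fluorescence read after 20 min at RT, 525/598 nm.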
RE007 growth inh: qHTS Assay for Inhibitors of the HIV-1 protein Vpr. Potency, µM (highest dose often 92.2 µM), for inactives: at the highest dose activity change, negative = less growth, usual class: inhibitors. S. pombe RE007 Vpr strain, BacTiter-Glo ATP luminescence, 24 h. 0.21% of 360,000 active; active = well fitted falling curve with a large enough effect; inconclusive = small, poorly fitted or top-dose-only effect; inactive = no such curve, though single readings can be large or run the other way; note: nearly all actives have a fitted effect of over 50% in size
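Fission yeast RE007 carrying one integrated HIV-1 vpr copy, seeded at OD 0.01 in PMG+AL medium with 23 nL pinned compound. Grown 24 h at 30 degrees; viability read by BacTiter-Glo luminescence after 5 min.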
AmpC no deterg: qHTS Inhibitors of AmpC Beta-Lactamase (assay without detergent); 0.52% of 330,000 active; Potency, µM (titrated, usually from 57.1 µM), for the others: top-dose activity change, negative = inhibition, hits mostly inhibitors; AID 485341, 2010; P00811; AmpC nitrocefin hydrolysis, absorbance 480 nm, 0.0001% Triton;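 note: plate controls were no compound for no effect and no enzyme for full effect; nearly all actives have a fitted effect of over 20% in size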
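AmpC (5.3 nM in the dispensed reagent) in 20 mM phosphate pH 7.0 with 0.01% (detergent screen) or 0.0001% Triton X-100 was preincubated with compounds for 15 min at room temperature. Nitrocefin was then added from an 800 uM solution, and hydrolysis was followed at 480 nm.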
Sm TGR inh: qHTS Assay for the Inhibitors of Schistosoma Mansoni Peroxiredoxins; purified TGR, DTNB reduction, TNB absorbance 405 nm; Potency, µM (series often up to 114 µM), for inactives: top-dose activity change, negative = inhibition, usual class: inhibitors; 3% of 360,000 active; note: nearly all actives have a fitted effect of over 60% in size
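TGR 20 nM + NADPH 100 uM (dispensed conc.), cpd preinc 15 min RT; start with NADPH (500 uM addition) then DTNB (15 mM addition). Kinetic TNB absorbance, 405 nm filter. Four-parameter Hill fit across titration.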
* marks the source's active call; other numbers are inactive results. Unless noted, calls come from the whole dose curve; as a rule, active = well fitted curve in the direction sought with a large enough effect; inconclusive = small, poorly fitted or top-dose-only effect, or another doubt; inactive = no such curve, though single readings can be large; an effect the other way counts as inactive or inconclusive. Unless noted, % is set by controls: 0 for no effect and ±100 for the full control effect; potency is the fitted concentration of half-maximal effect.

What do the screens show for `Cc1nnc(SCC(=O)Nc2ccc(F)cc2F)n(N)c1=O`?
AmpC inh detg: 1%; RE007 growth inh: -6%; AmpC no deterg: -15%; Sm TGR inh: 0%

What do the screens show for `COc1ccccc1CN1CC(C(=O)N(C)Cc2ccc(C)o2)CCC1=O` (stereo not given)?
AmpC inh detg: 4%; RE007 growth inh: -1%; AmpC no deterg: 30%; Sm TGR inh: 20µM*

What do the screens show for `Cc1nnc(-c2ccccc2)c(=O)n1/N=C/c1c(O)ccc2ccccc12`?
AmpC inh detg: -7%; Giardia FBPA inh: 6%; RE007 growth inh: 1%; AmpC no deterg: -23%; Sm TGR inh: -1%

What do the screens show for `COc1cc(OC)cc(-c2sc3ccc(OC)cc3c2C#CCCO)c1`?
AmpC inh detg: -8%; RE007 growth inh: -4%; AmpC no deterg: 87%; Sm TGR inh: 25µM*

Results for O=[N+]([O-])c1nn(-c2ccc3c(c2)OCCO3)n(O)c1=NCCC1=CCCCC1 ?
AmpC inh detg: -4%; Giardia FBPA inh: -5%; RE007 growth inh: 25%; AmpC no deterg: -27%; Sm TGR inh: 25µM*

How did O=C(NC(=S)NC1CCCCC1)c1ccccc1 do in these assays?
AmpC inh detg: 3%; RE007 growth inh: -27%; AmpC no deterg: -19%; Sm TGR inh: 1µM*

How did CN(C)c1ccnc(-n2cccc2/C=N/O)c1C#N do in these assays?
AmpC inh detg: -3%; Giardia FBPA inh: 3%; RE007 growth inh: 12%; AmpC no deterg: -43%; Sm TGR inh: 2%

Results for CC(C)N(c1ccccc1)c1ccc(NC(=O)CCl)cc1 ?
AmpC inh detg: -7%; Giardia FBPA inh: 0%; RE007 growth inh: 0%; AmpC no deterg: -15%; Sm TGR inh: 14µM*

How did O=C(COC(=O)c1ccc(Cl)cc1)NCC1CCCCC1 do in these assays?
RE007 growth inh: 4%; AmpC no deterg: -13%

What do the screens show for `O=S(=O)(c1cc(O)ccc1O)c1cccc2c(S(=O)(=O)c3cc(O)ccc3O)cccc12`?
AmpC inh detg: -10%; RE007 growth inh: 12%; AmpC no deterg: 20µM*; Sm TGR inh: 11µM*

Results for O=C1C(=O)c2c(C(=O)c3ccccc3)coc2-c2ccccc21 ?
AmpC inh detg: 0%; Giardia FBPA inh: 3.2µM*; RE007 growth inh: 11µM*; AmpC no deterg: -35%; Sm TGR inh: inconclusive

What do the screens show for `COc1cc(/C=C/c2nc(C#N)c(N3CCCCCC3)o2)cc(OC)c1OC`?
AmpC inh detg: 17%; Sm TGR inh: 1%

What do the screens show for `COc1ccc(-c2ccc(/C=N/NC(=O)Cc3nnc(N)s3)o2)cc1Cl`?
AmpC inh detg: -9%; Giardia FBPA inh: -15%; RE007 growth inh: -23%; AmpC no deterg: -37%; Sm TGR inh: 56µM*

Results for Cc1ccc(NC(=O)C(C)N2C(=O)C3C4CC(C(Br)C4Br)C3C2=O)cc1 (stereo not given) ?
AmpC inh detg: 5%; Giardia FBPA inh: -2%; RE007 growth inh: 6%; AmpC no deterg: -1%; Sm TGR inh: 5%

What do the screens show for `CC(C)C[C@H]1CN(CCCC[C@@H]2CNC(=O)C(=O)N2Cc2ccccc2)C(=O)C(=O)N1CCC1CCCCC1`?
RE007 growth inh: 10%

Results for O=C(NCCc1ccccc1)C1CCC(=O)N(Cc2cccc(C(F)(F)F)c2)C1 (stereo not given) ?
AmpC inh detg: 0%; RE007 growth inh: 4%; AmpC no deterg: 145%; Sm TGR inh: 89µM*

Results for CCc1cc(C(=O)Cc2cnn(-c3ccccc3)c2)c(O)cc1O ?
AmpC inh detg: -1%; Giardia FBPA inh: -2%; RE007 growth inh: 0%; AmpC no deterg: -51%; Sm TGR inh: -8%

Results for COc1cc(/C=C(/C#N)c2nc3ccccc3c(=O)[nH]2)ccc1O ?
AmpC inh detg: 7%; Giardia FBPA inh: -7%; RE007 growth inh: 5%; AmpC no deterg: 28µM*; Sm TGR inh: 0%

How did Cc1ccc(-c2nc3ccc(C(=O)O)cc3nc2-c2ccc(C)cc2)cc1 do in these assays?
AmpC inh detg: -10%; RE007 growth inh: 2%; AmpC no deterg: -30%; Sm TGR inh: 8%

Results for CCc1ccc(NC(=O)CSc2nc(=O)n(Cc3ccco3)c3c2CCC3)cc1 ?
AmpC inh detg: -1%; Sm TGR inh: 45µM*

What do the screens show for `Cc1ccc(-c2nn(CCC#N)cc2C=C(C#N)C#N)cc1`?
AmpC inh detg: -10%; Giardia FBPA inh: inconclusive; RE007 growth inh: 5%; AmpC no deterg: -19%; Sm TGR inh: 8.9µM*

How did COc1ccccc1CNC(=O)CSc1ncc2c(n1)-c1ccccc1N(Cc1ccc(C)cc1)S2(=O)=O do in these assays?
AmpC inh detg: -4%; Sm TGR inh: 0%

What do the screens show for `Cc1cc(C)c(S(=O)(=O)Nc2ccc[nH]c2=O)c(C)c1`?
AmpC inh detg: 0%; Giardia FBPA inh: 5.6µM*; RE007 growth inh: 18%; AmpC no deterg: -10%; Sm TGR inh: -10%

Results for CCOC(=O)CCC(=O)NCc1ccc2[nH]c(C)cc2c1 ?
AmpC inh detg: inconclusive; Giardia FBPA inh: -23%; RE007 growth inh: 3%; AmpC no deterg: -21%; Sm TGR inh: 50µM*

How did COc1ccc(-c2nnc(SCC(=O)Oc3c(C)cccc3C)o2)cc1OC do in these assays?
AmpC inh detg: 24%; Sm TGR inh: 4%

Results for COc1ccc(-c2onc(C)c2C)cc1S(=O)(=O)N1CCC(C)CC1 ?
AmpC inh detg: 1%; Sm TGR inh: -3%

How did Nc1ncnc2c1ncn2[C@@H]1O[C@H](CNCc2cccc(C#Cc3ccccc3)c2)[C@@H](O)[C@H]1O do in these assays?
RE007 growth inh: -20%; AmpC no deterg: -18%

Results for O=C(COC(=O)c1ccccc1Oc1ccccc1)NCc1ccco1 ?
AmpC inh detg: -21%; Giardia FBPA inh: 2%; RE007 growth inh: -7%; AmpC no deterg: -14%; Sm TGR inh: 16µM*
